High-throughput results: PubChem BioAssay, ICCB-Longwood Screening Facility, Harvard Medical School
Shown is part of a subset that was picked to be rich in hits.
Bm FixLJ act – activators of Burkholderia fixLJ two-component system, primary screen, B. multivorans, GFP reporter. B. multivorans fixK-promoter GFP reporter, 18 h; stronger effect = higher value. z-score (test concentration not listed). 29,000 compounds, 0.3% hits;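 active means replicate mean overnight rise in green fluorescent reporter signal, 3 or more SD over negative controls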
* = called active by the depositor.

SMILES	Bm FixLJ act
COc1cccc(NC(CNS(=O)(=O)c2ccc(C)cc2)c2ccccc2)c1 (stereo not drawn)	1
COc1cc(NC(=O)c2cc(-c3ccc4c(c3)OCO4)on2)cc(OC)c1OC	3.7*
COc1ccc(OC)c(Nc2nc3ccccc3nc2-n2nc(C)cc2C)c1	-0.33
O=C(Cn1ncc2c3ccccc3n(Cc3cccc(Cl)c3)c2c1=O)NC1CCCCCC1	23*
N#Cc1cccc(CN2CCC3(C2)CN(C(=O)CCn2cnnn2)CCO3)c1 (stereo not drawn)	1.1
CSc1cccc(Nc2cc(C(=O)NCCc3ccc(Cl)cc3)c3ccccc3n2)c1	2
Cc1nc(CCC(=O)N2CCCC3(CCC(=O)N(C4CC4)C3)C2)n[nH]1 (stereo not drawn)	0.13
COC(=O)c1cc(OCC2CCC2)cc(C(=O)NCC2(C)COC2)c1	0.21
O=C1CC2C(CCN2C(=O)c2ccccc2)N1CCCn1ccnc1 (stereo not drawn)	-2
COc1ccc(O)c(C2=Nc3ccccc3N=C(c3ccccc3)C2)c1	3.7*
COCc1cc(CNC(=O)c2ccc(-c3sc(C)nc3C)cc2)[nH]n1	1.5
O=S(=O)(c1ccccc1)c1nc(-c2ccccc2Cl)oc1N1CCCCCC1	3.2*
CCCN1CCN(C(=O)Cn2ncc3c4ccccc4n(Cc4cccc(Cl)c4)c3c2=O)CC1	14*
Cn1cccc1C(=O)N1CCN(C(=O)c2ccccn2)C2CS(=O)(=O)CC21 (stereo not drawn)	0.45
Cn1nc(CNC(=O)C2CCCCn3nnnc32)c2c(Cl)cccc21 (stereo not drawn)	3.3*
O=C(CCc1nc(-c2ccccc2)no1)NCc1cc(-c2ccccc2)n[nH]1	0.09
O=C(c1cccc(S(=O)(=O)N2CCCC(O)C2)c1)N1CCCCCCC1 (stereo not drawn)	-0.5
O=C(Cn1ncc2c3ccccc3n(Cc3cccc(Cl)c3)c2c1=O)N1CCCCCC1	8.7*
O=C1C2=C(Nc3ccccc3SC2c2ccc(C(F)(F)F)cc2)c2ccccc21 (stereo not drawn)	1.4
COCCNC(=O)CCCn1c(=O)c2cc(OC)c(OC)cc2n(CC(=O)Nc2ccc(F)cc2)c1=O	0.67
COc1ccc(NCc2nc3ccccc3n2CCOc2ccccc2C)cc1	1
COc1ccc(NC(=O)CC2C(=O)N(c3ccccc3)C(=O)N2CCC2=CCCCC2)cc1 (stereo not drawn)	-1.8
Cc1ocnc1C(=O)NC1CCCC(NC(=O)CCCn2cncn2)C1 (stereo not drawn)	0.11
COc1ccc(CNC(=O)c2ccc(CNS(=O)(=O)c3ccc(OC)cc3)cc2)cc1	0.21
O=C(O)c1ccc(NCc2nc3ccccc3n2CCOc2ccccc2Cl)cc1	0.09
SMILES	Bm FixLJ act
Cc1nc(SCc2cccc(Cl)c2)nc2c1CCCC2	3*
Fc1ccc(NCc2nc3ccccc3n2CCOc2ccccc2Cl)cc1	3.3*
O=C(CC1C(=O)N(c2ccccc2)C(=O)N1CCC1=CCCCC1)Nc1ccc(F)cc1 (stereo not drawn)	1.1
O=C(C1CCN(c2ccccc2)C1=O)N1CCC(Oc2ncccn2)CC1 (stereo not drawn)	-0.73
O=C(Cn1ncc2c3ccccc3n(Cc3ccccc3)c2c1=O)NCc1ccccc1	-2.9
Cn1nccc1CCC(=O)N1CCCN(C(=O)CCc2cccnc2)CC1	0.84
CCN1CCC(CNC(=O)N2CCN(Cc3ccccc3F)C(=O)C2)C1 (stereo not drawn)	-2.4
O=C(C1CCCO1)N1CCC2(CC1)OCCc1c2[nH]c2ccccc12 (stereo not drawn)	0.37
CCOc1ccc2cc(-c3nnc(Nc4ccc(C)cc4)s3)c(=O)oc2c1	-0.47
CCCN1C(C(=O)c2ccccc2)=C(OC(=O)C(C)(C)C)c2ccccc2S1(=O)=O	0.47
CCC(=O)N1CCc2cc(Br)cc(S(=O)(=O)N3CCN(c4ccccc4)CC3)c21	0.14
O=C(Cn1ncc2c3ccccc3n(Cc3ccccc3)c2c1=O)N1CCCCCC1	-2.6
Cc1ccc2nc(Nc3cccc(Cl)c3C)c(-n3nc(C)cc3C)nc2c1	0.62
O=C(Cn1ncc2c3ccccc3n(Cc3cccc(Cl)c3)c2c1=O)NCc1cccs1	11*
CC(C)OC1CN(C(=O)Cc2nc3ccccc3[nH]2)CC1O (stereo not drawn)	0.82
CCc1ccc2occ(CC(=O)Nc3nnc(SC)s3)c2c1	-0.26
O=C(NCc1cc(-c2ccc(F)cc2)no1)C1CCCCn2nnnc21 (stereo not drawn)	-1.8
Cc1cccc(C2=Nc3ccccc3N=C(c3cc(Cl)ccc3O)C2)c1	1.4
COc1ccc(NC(=O)CSc2oc(-c3ccco3)nc2S(=O)(=O)c2ccccc2)c(OC)c1	6.8*
Cc1ccc(NC(=O)Cc2coc3ccc(C(C)C)cc23)cc1Cl	-1.6
Cc1ccc(Nc2c(-c3ccc(Br)o3)nc3ccccn23)cc1	-1
O=C(CCc1ccc(-c2ccccc2)cc1)N1CC2CC(O)C(O)CC2C1 (stereo not drawn)	-0.48
CCOc1ccc(-c2ccnc(NCC3CCN(C)C3)n2)cc1C(=O)O (stereo not drawn)	-0.22
O=C(Cn1ncc2c3ccccc3n(Cc3ccccc3F)c2c1=O)N1CCCCCC1	-0.94
Cc1cccc(N2CCN(S(=O)(=O)c3cc(Cl)ccc3Cl)CC2)c1C	0.22
SMILES	Bm FixLJ act
CC(C)Cc1noc(C(C)NC(=O)c2nc(Cl)n(C)n2)n1 (stereo not drawn)	0.63
Cc1cccc(C)c1NC(=O)Cn1c(=O)n(Cc2ccc(C(=O)NCc3ccco3)cc2)c(=O)c2sccc21	-4.4
COCCNC(=O)CCn1c(=O)c2cc(OC)c(OC)cc2n(CC(=O)Nc2ccccc2OC)c1=O	4.6*
COc1cccc(-c2[nH]ncc2C(=O)N(C)CCc2cn[nH]c2)c1	0.13
CCCn1cnnc1CNc1cc(-c2ccccc2)nc2ccnn12	-0.45
Cc1n[nH]c(C)c1CCN(C)C(=O)NC(c1ccccn1)C(F)(F)F (stereo not drawn)	-0.26
Cc1ncc2c(c1CNC(=O)CCn1nnc3ccccc31)CCNC2	-0.93
CC(C)CC(NC(=O)N1CCC(c2nnc3n2CCCCC3)CC1)C(=O)O (stereo not drawn)	-1.9
Cc1cc(N2CCN(C(=O)C3CC=CC3)CC2)nc(-c2ccccc2O)n1	0.14
Cc1ccc(-n2c(=O)c3c(C)c(C)sc3n(CC(=O)c3ccc(Cl)cc3)c2=O)cc1C	-1.3
